High-throughput results deposited in PubChem BioAssay by National Center for Advancing Translational Sciences (NCATS).
Lassa entry inh: Lassa virus entry inhibition. AID 540256. Lassa virus pseudotype entry inhibition, cell reporter. Potency, µM (highest dose often 37.9 µM), for the others: top-dose activity change, negative = inhibition, actives largely listed as inhibitors. 300,000 tested, 1.2% active; calls by dose curve; tested in HEK293 cells; note: potency is the fitted concentration of half-maximal effect; nearly all actives have a fitted effect of over 50% in size
Marburg entry inh: blocks Marburg virus binding to or entry into cells; Potency, µM (series often up to 37.8 µM), for the others: at the highest dose activity change, negative = inhibition, hits mostly inhibitors; Marburg virus pseudotyped entry inhibition, cell reporter; 300,000 tested, 1.8% active; calls by dose curve; tested in HEK293 cells; note: potency is the fitted concentration of half-maximal effect
FMDV antiviral: foot and mouth disease virus antiviral activity; Potency, µM (titrated, usually from 57.9 µM), for inactives: top-dose activity change, negative = inhibition, actives largely listed as inhibitors; AID 1159524; FMDV antiviral cell-based qHTS; 410,000 tested, 1.2% active; calls by dose curve; tested in HEK293T cells; note: read-out not given here; potency is the fitted concentration of half-maximal effect; nearly all actives have a fitted effect of over 45% in size
HCMV inh: inhibitors of human cytomegalovirus. 410,000 tested, 4.5% active. AID 1259415. activity change, negative = inhibition, % at 57.5 µM. HFF cells, HCMV-luciferase reporter, 72 h; active compounds read low; in the data active = activity change below about -60%; inconclusive = no clear call, values can overlap the other calls; inactive = above about -39%
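Luciferase read-out from HCMV-luciferase-infected HFFs (MOI 1 PFU/cell) 72 h post infection at 37C; compounds added after 16 h cell attachment; activity normalized between buffer-only basal and Salinomycin (10uM) inhibitor controls.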
FBPA Giardia inh: inhibitors of Giardia lamblia fructose-1,6-bisphosphate aldolase | A8B2U2 | purified Giardia FBPA | Potency, µM (top dose mostly 59.6 µM), for inactives: at the highest dose activity, negative = inhibition, hits mostly inhibitors | 290,000 tested, 0.71% active | AID 2451; note: potency is the fitted concentration of half-maximal effect; nearly all actives have a fitted effect of over 55% in size
Target sequence (A8B2U2 whole entry, looked up): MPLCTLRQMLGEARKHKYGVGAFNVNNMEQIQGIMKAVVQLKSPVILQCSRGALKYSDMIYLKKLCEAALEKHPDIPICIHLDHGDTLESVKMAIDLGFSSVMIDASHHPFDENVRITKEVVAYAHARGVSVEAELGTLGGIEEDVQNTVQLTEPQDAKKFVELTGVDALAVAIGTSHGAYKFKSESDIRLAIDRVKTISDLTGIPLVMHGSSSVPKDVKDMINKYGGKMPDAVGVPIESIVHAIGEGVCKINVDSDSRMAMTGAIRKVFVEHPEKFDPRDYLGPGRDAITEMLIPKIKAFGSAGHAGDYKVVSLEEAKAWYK
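Giardia FBPA (40 nM reagent) was preincubated 10 min at RT with compound (up to 57.5 uM final), then substrate plus GAPDH/TPI/NAD/arsenate coupling system with diaphorase/resazurin was added; resorufin fluorescence (525/598 nm) was read after 20 min.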
HCV inh: blocks hepatitis C virus | 340,000 tested, 3.4% active | Potency, µM (titrated, usually from 41.8 µM), for inactives: at the top dose activity change, negative = inhibition, hits mostly inhibitors | Huh7.5.1 HCVcc-Cre infection, luciferase reporter, 44 h; note: potency is the fitted concentration of half-maximal effect
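HCVcc-Cre virus at an moi near 0.5 was added right after compound to cells cultured 4 h from seeding (1,000 cells/well). Luciferase activity was determined 44 h later, 15 min after substrate addition at RT.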
An asterisk follows results filed as active; ? = inconclusive; nt = no result given; ! = not confirmed by another sample; [ ] = another dose, or the depositor's remark. This is a sample that favours compounds with a hit; in the whole collection about 8.3% have one here. Unless noted, calls come from the whole dose curve; as a rule, active = well fitted curve in the direction sought with a large enough effect; inconclusive = small, poorly fitted or top-dose-only effect, or another doubt; inactive = no such curve, though single readings can be large; an effect the other way counts as inactive or inconclusive. % is set by controls: 0 for no effect and ±100 for the full control effect.

SMILES | Lassa entry inh | Marburg entry inh | FMDV antiviral | HCMV inh | FBPA Giardia inh | HCV inh
O=C(Nc1ccc(Cl)cc1)Nc1ccc(Cl)c(Cl)c1 | nt | nt | -24% | -98* | nt | ?
COc1ccc(Oc2ncc3nc(-c4cccc(C#N)c4)c(=O)n(C)c3n2)cc1 | nt | nt | -1% | nt | 9% | nt
S=C(NCCc1ccc(Cl)cc1)NC1CCCCC1 | ? | ? | 7% | 60 | -21% | -26%
ON=C(c1ccccc1)c1ccc2c3c(cccc13)CC2 | nt | nt | ? | -62* | nt | nt
CN1CCN(S(=O)(=O)c2ccc3c(c2)OCCO3)CC1 | ? | 13% | -19% | 36 | 2% | 13%
COc1ccc(-c2cn[nH]c2-c2ccc(OCc3ccc([N+](=O)[O-])cc3)cc2O)cc1OC | nt | nt | 16µM* | -96* | -4% | ?
COc1cccc(CNC(=O)CCn2cnc3ccccc3c2=O)c1 | 5%[46.1 µM] | nt | -13% | -3 | nt | nt
NNC(=O)c1cccc(COc2ccc(Br)cc2)c1 | ? | ? | -28% | 57 | 1% | -10%
Nc1cc(-c2ccccc2)nn1S(=O)(=O)c1ccc(F)cc1 | nt | nt | ? | ? | -7% | 10µM*
CC1(C)NC(=O)N(CCCCOc2ccc(Cl)cc2C=O)C1=O | nt | nt | -7% | -60* | -5% | -15%
C/C(=N\Nc1ccccn1)c1ccc(OC(F)F)cc1 | nt | ? | 23% | 34 | -19% | 8.9µM*
OCCCNCc1cccc2ccccc12 | -2% | ? | 0% | 30 | -5% | 12%
Cc1ccccc1NC(=O)COC(=O)c1ccc(S(C)(=O)=O)c([N+](=O)[O-])c1 | 21µM* | 9.2µM* | 32µM* | -93* | 4% | ?
CCCc1ccc(-c2cc(C(=O)N/N=C/c3ccc([N+](=O)[O-])o3)c3ccccc3n2)cc1 | 5.6µM* | 7.1µM* | ? | ? | -15% | 10µM*
O=C(Nc1nc2ccccc2s1)C1CCN(S(=O)(=O)c2cc([N+](=O)[O-])ccc2Cl)CC1 | nt | nt | 35µM* | 0 | -21% | ?
Brc1ccccc1/C=N/Nc1ccc2ccccc2n1 | ? | 11µM* | -60% | 277 | 1% | ?
CCOC(=O)Cc1csc(SCC(=O)Nc2cc(Cl)ccc2Oc2ccccc2)n1 | 2% | ? | ? | -9 | 10% | 10µM*
CCc1ccc(NC(=O)CC2C(=O)N(c3cccc(C)c3)C(=O)N2Cc2cccs2)cc1 (centres undefined) | -10%[46.1 µM] | nt | 9% | ? | nt | nt
COc1ccc2c(c1)C(=O)[C@@H](OC(=O)NS(=O)(=O)c1ccc(C)cc1)[C@H](c1ccc(OC)c(Br)c1)O2 | nt | nt | nt | nt | 6% | nt
Cc1ccc(S(=O)(=O)CC(=O)Nc2ccccn2)cc1 | 1%[46.1 µM] | -20%[46.1 µM] | -2% | -63* | -1% | 5%
COc1ccc(Nc2cc3c(cn2)cc(-c2cccc(C(F)(F)F)c2)n3C)cc1 | nt | nt | nt | -17 | nt | nt
O=C(c1cccc(Cl)c1)N1CCC(=O)N(C(COCc2ccccc2)Cc2ccccc2)CC1 (centres undefined) | 4.6µM* | ? | -20% | 14 | -5% | -23%
C[C@H]1OC(=O)CC[C@@H]2[C@]1(C)CCC1[C@@]2(C)CC[C@@]2(C)C3CC(C)(C)CC[C@]3(CO)CC[C@]12C (some centres undefined) | nt | nt | -13% | nt | 2% | nt
C=CCOC(/C=C/c1ccccc1)C[Si](C)(C)C (centres undefined) | nt | nt | nt | nt | 0% | nt
Cc1cc(C)c(S(=O)(=O)Nc2ccccc2C(F)(F)F)c(C)c1 | nt | nt | 10% | nt | 5% | nt
SMILES | Lassa entry inh | Marburg entry inh | FMDV antiviral | HCMV inh | FBPA Giardia inh | HCV inh
COc1ccc(C2C=C3CNS(=O)(=O)C3CC2OC(=O)c2cccs2)cc1 (centres undefined) | nt | nt | nt | nt | 2% | nt
COc1ccccc1-c1cc(C(F)(F)F)nc(S(=O)(=O)CCCC(=O)Nc2cc(OC)c(OC)c(OC)c2)n1 | ? | ? | 19% | -2 | nt | nt
Cc1ccc(C(C[N+](=O)[O-])n2nc(C)cc2C)cc1 (centres undefined) | 10% | ? | ? | 34 | -2% | 9%
CCOc1ccc(C(=O)CCC(=O)Nc2cccc(S(=O)(=O)N3CCCCC3)c2)cc1 | 10µM* | ? | 0% | -13 | nt | ?
CN(C)c1nc(Nc2ccccc2)nc(N(C)C)n1 | 22% | 3.5µM* | -1% | 50 | 0% | ?
Cc1cccc(Nc2nc(N)c([N+](=O)[O-])c(N3CCOCC3)n2)c1 | -2% | 5.6µM* | ? | 21 | -2% | -12%
CCN1C(N(C)CCOC)=NC(c2cccc(F)c2)C(C(=O)OC)=C1C (centres undefined) | ? | -24%[14.2 µM] | nt | nt | nt | nt
COc1ccc(OC)c(Nc2c3c(nc4ccccc24)CCC3)c1 | ? | 2.8µM* | -24% | -79* | 2% | ?
C=CCCCCCCCCCCCc1ccco1 | nt | nt | -5% | nt | 4% | nt
CC(C)(C)N1C(=O)[C@H]2[C@H]3[C@H](O)[C@H](O)C/C(=N/OC[C@@H](O)COCc4ccco4)[C@H]3CC[C@@H]2C1=O | nt | nt | nt | nt | 3%[12.9 µM] | nt
COc1cc(CNCCc2ccc(S(N)(=O)=O)cc2)ccc1OCc1ccc(Cl)cc1 | ? | ? | ? | -93* | -2% | 4.5µM*
COc1ccc(C(c2nnnn2Cc2cccs2)N2CCN(c3ccc(F)cc3)CC2)cc1OC (centres undefined) | 8.2µM* | ? | -11% | 20 | 2% | -20%
COCCOC(=O)c1[nH]c2c(c1C)C(=O)CC(c1ccc(OC)c(OC)c1)C2 (centres undefined) | nt | nt | ? | ? | 17% | 10µM*
O=C(N/N=C/c1ccc2c(c1)OCO2)c1ccc2c(c1)OCCO2 | ? | ? | 10% | 21 | -6% | 5%
CC1CCC(NC(=O)c2ccc3c(c2)N(Cc2cccc(Cl)c2)C(=O)c2ccccc2S3(=O)=O)CC1 (centres undefined) | 10%[46.1 µM] | nt | 11% | ? | nt | nt
CCCCCCCCN=C(N)c1ccc(C(=O)OCC2CCCCC2)cc1 | nt | nt | nt | nt | -5% | nt
O=c1cc(CSc2n[nH]c(-c3ccccc3)n2)[nH]c2ccccc12 | 10%[46.1 µM] | nt | ? | ? | nt | nt
CCOc1ccc(C(=O)N2CCN(Cc3cc(=O)n4nc(-c5ccccc5Cl)sc4n3)CC2)cc1 | -7%[46.1 µM] | nt | 0% | 11 | nt | nt
CCOc1ccc(CNC(=O)c2cnc3sc(N(CC)CC)nn3c2=O)cc1OC | -5%[46.1 µM] | nt | -6% | -23 | nt | nt
CC1CN(Cc2c(O)ccc3c2oc(=O)c2ccccc23)CC(C)O1 (centres undefined) | nt | nt | -23% | ? | 16µM* | ?
COc1ccccc1C1C(C(=O)Nc2ccccc2)=C(C)Nc2nc(-c3ccccc3)nn21 (centres undefined) | -1%[46.1 µM] | -9%[46.1 µM] | -30% | ? | nt | nt
O=C1C(c2c(O)[nH]c3ccccc23)=Nc2ccccc21 | nt | nt | 6% | 60 | 1% | 14%
